Screening data from PubChem.
Compounds with a hit are over-represented: about 3% of the library has one in this group of screens.
FBPA coupling cs: inhibits coupling enzyme system, counter-screen for aldolase hits; coupling enzyme system counterscreen, AmpLite Red fluorescence; activity change, negative = inhibition, % at 58.2 µM, hits read low; 290,000 tested, 0.67% active; in the data active means activity change below about -30%
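Activity here indicates interference with the coupling reaction, not aldolase inhibition. Compounds at 57.5 uM final met coupling enzymes for 10 min at RT; substrate and AmpLite Red detection followed, with a 525/598 nm fluorescence read after 20 min.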
Tau FP inhib: tau fibrillization inhibition (FP); P10636; K18 P301L tau heparin fibrillization, Alexa594 FP, 6 h; Potency, µM (titrated, usually from 57.7 µM), actives largely listed as inhibitors; 280,000 tested, 0.39% active; AID 1468; further: nearly all actives have a fitted effect of over 55% in size
Target sequence (P10636 561-689 P618L limits assumed): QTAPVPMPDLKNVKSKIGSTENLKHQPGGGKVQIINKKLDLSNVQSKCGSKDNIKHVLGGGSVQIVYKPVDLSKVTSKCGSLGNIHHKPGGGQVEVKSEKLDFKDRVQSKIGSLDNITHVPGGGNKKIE
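FP of Alexa 594-tau after heparin (20 uM) induction. Substrate: human K18 P301L, 15 uM unlabeled, 0.24 uM labeled. Buffer 100 mM sodium acetate pH 7. 6 hr, 37 C.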
KDM4E inh: JMJD2E (human) inhibition. JMJD2E catalytic domain, FDH-coupled NADH fluorescence (FDH is formaldehyde dehydrogenase). AID 2147. Potency, µM (doses to about 57.1 µM), actives largely listed as inhibitors. 230,000 tested, 1.6% active; active means well fitted inhibition curve with a large enough effect, not every such curve was filed as active; inconclusive means small, poorly fitted or top-dose-only effect, or another doubt; inactive means no such curve, though single readings can be large or run the other way; further: nearly all actives have a fitted effect of over 50% in size
Target sequence (B2RXH2 1-337 limits assumed): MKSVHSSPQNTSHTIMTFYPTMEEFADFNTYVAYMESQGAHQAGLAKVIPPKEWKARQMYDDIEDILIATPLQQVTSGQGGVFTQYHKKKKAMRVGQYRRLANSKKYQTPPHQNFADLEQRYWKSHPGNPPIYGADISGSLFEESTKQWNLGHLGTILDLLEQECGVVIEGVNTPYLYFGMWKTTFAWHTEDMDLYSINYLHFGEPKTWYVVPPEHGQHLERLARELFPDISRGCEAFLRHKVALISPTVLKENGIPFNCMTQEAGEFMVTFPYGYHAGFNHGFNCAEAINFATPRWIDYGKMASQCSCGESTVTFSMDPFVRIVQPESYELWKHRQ
Tau fluor counter: counter-screen for tau fibril formation inhibitors; 280,000 tested, 0.93% active; Potency, µM (doses to about 57.7 µM); tau K18 P301L Alexa594 fluorescence, heparin fibrillization; further: nearly all actives have a fitted effect of over 55% in size
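Human K18 P301L tau (15 uM unlabeled plus 0.24 uM Alexa 594-labeled, final) in 100 mM sodium acetate pH 7 was mixed with compound and 20 uM heparin and incubated 6 hr at 37 C.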
Tau ThT inhib: inhibitors of human tau fibril formation, thioflavin T binding | recombinant tau K18 P301L, heparin-induced fibrillization, ThT fluorescence | Potency, µM (doses to about 57.4 µM), usual class: inhibitors | P10636 | 270,000 tested, 2.1% active; further: nearly all actives have a fitted effect of over 55% in size
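Using a mix of unlabeled (15 uM) and Alexa 594-labeled (0.24 uM) tau K18 P301L, heparin-triggered fibrillization over 6 hr at 37 C was scored by ThT fluorescence.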
A number is an active result; – = inactive; ? = inconclusive; · = not tested or not shown; ! = a repeat was not active; [ ] = remark or other dose. Unless noted, the call rests on the fitted dose curve; in most records, active means well fitted curve in the direction sought with a large enough effect; inconclusive means small, poorly fitted or top-dose-only effect, or another doubt; inactive means no such curve, though single readings can be large; an effect the other way counts as inactive or inconclusive.

SMILES	FBPA coupling cs	Tau FP inhib	KDM4E inh	Tau fluor counter	Tau ThT inhib
CCOC(=O)c1[nH]c(C)c(CCC(=O)N2CCN(c3cc(C)ccc3C)CC2)c1C	·	–	·	–	–
Cc1ccc(S(=O)(=O)Nc2nsc(N)n2)cc1	–	17.8µM	–	–	11.2µM
COC(=O)c1c(SCC(=O)Nc2ccccc2OC)[nH]c2ccccc2c1=O	·	–	·	?	14.1µM
CCn1c(SCc2ccc(F)cc2Cl)nc(=O)c2c(C(=O)OC)cc(C3CC3)nc21	·	–	·	–	?
Nc1ccc(N2CCOCC2)c(Cl)c1	–	–	–	–	?
Nc1cccc(Nc2ccccc2)c1	–	–	?	?	?
COc1ccc(NC(=O)CC2C(=O)N(c3ccccc3)C(=O)N2CCc2sccc2C)cc1 (configuration not stated)	·	–	·	?	–
CCOc1ccc(NC(=O)/C(C#N)=C\c2ccc(-c3ccc(Cl)cc3)o2)cc1	·	–	·	–	1.4µM
CC(C)C[C@H](N)C(=O)N[C@H](C(=O)N[C@H](C(=O)N[C@@H](Cc1ccc(O)cc1)C(=O)N1CCC[C@H]1C(=O)N[C@@H](Cc1c[nH]c2ccccc12)C(=O)N[C@H](C(=O)N[C@@H](CCC(N)=O)C(=O)N[C@@H](CCCN=C(N)N)C(=O)O)[C@@H](C)O)C(C)C)C(C)C	·	–	·	–	–
COc1cc(S(=O)(=O)NCCc2c(C)[nH]c3ccccc23)c(C)cc1C	·	?	·	13µM[quencher]	?
CCOc1cc(CNc2ccc(O)cc2)ccc1OCc1ccc(Cl)cc1Cl	-52	22µM	4.5µM	?	13µM
N#C/C(=C\c1cc([N+](=O)[O-])c(N2CCOCC2)cc1N1CCOCC1)c1nc2ccccc2[nH]1	–	–	–	?	16µM
CCN(CC)CCC(c1ccc(N(C)C)cc1)c1c(OC)cc(OC)c2c1OC(=O)CC2c1ccc(OC)cc1 (configuration not stated)	–	·	·	·	·
CN1CCc2c(n(CC(O)CN(CCO)CCO)c3ccccc23)C1=O (configuration not stated)	-51	–	?	–	–
CCN1/C(=C/c2ccc3cc(C)ccc3[n+]2CC)Sc2cc(C)ccc21	–	?	?	?	14µM
CC(C)n1c(O)c(N=Nc2ccc(Cl)c(C(=O)O)c2)c2ccccc21	–	–	–	–	16µM
CCCn1c(=O)n(-c2ccccc2Cl)c(=O)c2sc3ccccc3c21	·	–	·	–	–
COCCNc1ncnc2ccc(-c3ccccc3OC)cc12	–	·	·	·	·
C=C[C@@]1(C)CC(=O)[C@]2(O)[C@@]3(C)[C@H](O)CCC(C)(C)[C@@H]3[C@H](O)[C@H](OC(C)=O)[C@@]2(C)O1	–	·	·	·	·
O=C(c1ccccc1)c1c[nH]cc1-c1ccccc1	–	–	–	–	–
COc1cccc(-c2nc(CS(=O)(=O)CC(=O)NCCc3ccc(Cl)cc3)c(C)o2)c1	·	–	·	–	–
COc1ccc(NCc2ccc([N+](=O)[O-])s2)cc1	–	–	?	–	?
CSCC[C@H](N)C(=O)N[C@@H](CCCN=C(N)N)C(=O)N[C@@H](Cc1ccccc1)C(=O)N[C@@H](Cc1ccccc1)C(=O)N[C@H](C(=O)O)C(C)C	–	·	·	·	·
Cc1cc(C(=O)O)ccc1N/C=C1\CCCC(C)C1=O (configuration not stated)	–	–	–	–	–
O=C(Nc1ccc(N2CCOCC2)c(Cl)c1)c1cccnc1Cl	–	–	–	–	–
SMILES	FBPA coupling cs	Tau FP inhib	KDM4E inh	Tau fluor counter	Tau ThT inhib
CNc1ccc(C(=O)c2ccccc2C(=O)O)cc1[N+](=O)[O-]	–	–	–	–	–
O=C(CC1C(=O)N(c2ccc(F)cc2)C(=O)N1Cc1cccnc1)Nc1ccc(F)cc1 (configuration not stated)	·	–	·	–	–
COc1ccc(O)c(-c2cc(-c3cccc(Br)c3)n[nH]2)c1	–	–	–	14µM[quencher]	?
COc1ccc(NC(=O)CN2c3cccc4cccc(c34)S2(=O)=O)cc1	-30.9	–	?	–	–
O=C(Nc1ccc(F)cc1)c1cccnc1NCCc1ccccc1	–	12.6µM	?	?	–
COc1ccc(Cl)cc1NC(=S)NCCc1c[nH]c2ccccc12	–	–	–	22.4µM[quencher]	?
CCC(C)C(N)C(=O)NC(CC(N)=O)C(=O)NC(CC(C)C)C(=O)NC(CCCCN)C(=O)NC(C)C(=O)NC(CC(C)C)C(=O)NC(C)C(=O)NC(C)C(=O)NC(CC(C)C)C(=O)NC(C)C(=O)NC(CCCCN)C(=O)NC(CCCCN)C(=O)NC(C(=O)NC(CC(C)C)C(N)=O)C(C)CC (configuration not stated)	–	·	·	·	·
CC1CCN(C(=O)CSc2nnc(NC(=O)Nc3ccccc3)s2)CC1	·	?	·	?	–
Cc1nnc(N/N=C/c2cccc(OCc3ccc(Cl)c(Cl)c3)c2)n1N	–	–	?	25.1µM[quencher]	12.6µM
O=S(=O)(Nc1cccc2cccnc12)c1ccc(Br)s1	–	·	·	·	·
CC1(C)CCC2=C(O1)c1ccccc1C(=O)C2=O	-55.5	?	3.55µM!	–	12.6µM
CC(=O)Nc1ccc(N=Nc2ccccc2)cc1	–	–	–	–	12.6µM
COc1ccc(-c2nc(SCC(=O)Nc3ccccc3)c(-c3ccc(F)cc3)[nH]2)cc1OC	·	?	·	7.08µM[quencher]	?
O=C1N=c2ccc(Br)cc2=C1c1sc(=S)n(NS(=O)(=O)c2ccccc2)c1O	–	?	–	14µM[quencher]	11µM
O=C1N=c2ccccc2=C1c1sc(=S)n(NC(=O)c2cccc(O)c2)c1O	–	?	–	?	?
COC1=CC(=O)C=C(OC)C1=O	-81	22µM	?	?	10µM
CCn1c(C)cc(/C=C2/NC(=O)N(Cc3ccccc3F)C2=O)c1C	–	–	?	–	?
COC1=C(c2ccccc2)C(=O)c2ccccc2C1=O	-33	–	–	–	?
COc1ccc(/C=C/C(=O)c2c(O)c(OC)c3occc3c2OC)cc1	–	–	–	?	4.47µM
COc1ccc2c(c1)CC(C(=O)NCCCN1CCN(c3ccc(F)cc3)CC1)CO2 (configuration not stated)	·	–	·	–	–
CC(/C=C/c1ccco1)=N\NC(=O)CNc1ccc2ccccc2c1	–	–	?	?	7.9µM
O=C(O)c1ccc(NC2=C/C(=N/S(=O)(=O)c3ccccc3)c3ccccc3C2=O)cc1	-47	?	–	?	14µM
COc1cc(C2C3=C(Nc4nc(N)[nH]c(=O)c42)c2ccccc2C3=O)ccc1O (configuration not stated)	–	–	–	–	11.2µM
Cc1[nH][nH]c(=O)c1C(c1ccc(-c2ccc(Cl)cc2Cl)o1)c1c(C)[nH][nH]c1=O	-57.9	?	–	–	11.2µM
COc1cccc(CN2CC34CC(c5ccc(C(C)=O)cc5)C(CC3S2(=O)=O)O4)c1 (configuration not stated)	–	·	·	·	·
CC[n+]1c(/C=C/N(C)c2ccccc2)oc2ccc(Cl)cc21	-32	–	–	–	–
COc1ccc(OC)c(C2C(C#N)=C(N)Oc3c2c(C)nn3-c2cccc(Cl)c2)c1 (configuration not stated)	–	–	?	?	12.6µM
Cc1cccc(N2CCc3c2nc2ccc(Br)cc2c3N)c1	–	?	?	16µM[quencher]	28µM
